The text below walks through data of PubChem BioAssay (NCATS).

Experiment [1] is described as follows: qHTS assay for small molecule agonists of the antioxidant response element (ARE) signaling pathway measured by Nrf2-dependant transcriptional activity (AID 720636; active = well fitted curve in the direction sought with a large enough effect in the repeat runs; an effect the other way counts as inactive or inconclusive;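 note: HepG2 cells with an ARE-driven luciferase reporter; % of control where 0% means no effect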). The following applies: ARE-luc HepG2, Nrf2 luciferase reporter, 16 h; series mostly up to 92.4 µM. An outline of the steps:
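Cells: ARE-luc HepG2 with Nrf2-responsive luciferase. Medium contained 1% dialyzed FBS. Compound exposure lasted 16 hr at 37 C and 5% CO2, followed by ONE-Glo luciferase detection.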

Experiment [2] can be described thus: qHTS assay for small molecule antagonists of the retinoid-related orphan receptor gamma (ROR-gamma) signaling pathway - cell viability counter screen (AID 720652; active = well fitted curve in the direction sought with a large enough effect in the repeat runs; an effect the other way counts as inactive or inconclusive;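 note: CHO reporter cells with doxycycline-induced ROR-gamma expression; compound exposure lasted 16 hr before ATP read; % is set by controls: 0 for no effect and ±100 for the full control effect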). Conditions: RORgamma reporter cell line viability counter screen; series mostly up to 92.2 µM. An outline of the steps:
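Cytotoxicity is quantified via intracellular ATP (CellTiter-Glo luminescence) in doxycycline-induced CHO ROR response element-luciferase reporter cells treated with compound for 16 hr at 37 C, 5% CO2.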
For orientation: qHTS replaces the single test concentration by a dilution series.

Experiment [3] is described as follows: qHTS assay for small molecule agonists of the antioxidant response element (ARE) signaling pathway measured by Nrf2-dependant transcriptional activity - cell viability counter screen (AID 720653; active = well fitted curve in the direction sought with a large enough effect in the repeat runs; an effect the other way counts as inactive or inconclusive; note: potency is the fitted concentration of half-maximal effect; for max response: % is set by controls: 0 for no effect and ±100 for the full control effect). Conditions: ARE-bla HepG2 viability, CellTiter-Glo ATP luminescence, 16 h; max response: stronger effect = lower value. An outline of the steps: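 ARE-bla HepG2 cells treated with compounds for 16 h at 37C; this counter screen measures viability as intracellular ATP by CellTiter-Glo luminescence after 30 min at room temperature.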

Experiment [4] is described as follows: qHTS Assay for Identifying Gametocytocidal Compounds (AID 743244).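 For max response: % is set by controls: 0 for no effect and ±100 for the full control effect; actives lower the fluorescent signal which means gametocytes are killed.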 Note: potency is the fitted concentration of half-maximal effect. The following applies: P. falciparum 3D7 stage III-V gametocytes, alamarBlue, 72 h; max response: stronger effect = lower value. An outline of the steps:
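Using 20,000 stage III–V 3D7 gametocytes per well, compounds were incubated 72 h under 37 °C/5% CO2. Viability was then assessed by 24 h alamarBlue reduction, measured fluorometrically at 525/598 nm.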

The nature of experiment [5]: qHTS for compounds that reverse cellular toxicity of Amyloid beta (A-beta) peptide in yeast: LOPAC Validation Assay (AID 720559).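 Note: plate controls were DMSO for no effect and equimolar ferric chloride plus clioquinol rescue for full effect.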 The following applies: yeast expressing A-beta; series mostly up to 46.1 µM. An outline of the steps: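 Here, A-beta-toxic yeast grow with test compounds at 30 C for 48 hr before optical density at 600 nm is recorded; data are normalized against DMSO and the FeCl3-clioquinol control.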

Experiment [6] is described as follows: qHTS for Activators of Parkin Expression: LOPAC Validation Assay (NLuc Reporter) (AID 720572). The following applies: Parkin promoter NanoLuc reporter cells, luminescence, percent of positive control, DMSO as zero; series mostly up to 46.1 µM. An outline of the steps: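 Neuronal cells with a Parkin promoter-driven FLuc/NLuc coincidence reporter were treated 24 h at 37 C in 7-point dose response (LOPAC). NLuc luminescence read after FLuc; signals normalized to DMSO and positive control (100%).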

Experiment [7] can be described thus: qHTS for Activators of Parkin Expression: LOPAC Validation Assay (FLuc Reporter) (AID 720573). Conditions: Cell line, PRKN promoter firefly luciferase reporter, vehicle wells = 0, positive control = 100%; series mostly up to 46.1 µM. In a few lines: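 Readout is FLuc luminescence from neuronal reporter cells (Parkin promoter, FLuc plus NLuc) after 24 h compound exposure in dose response. Values normalized to neutral DMSO and positive-control compounds.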

Experiment [8] deals with T1, Hexokinase-4 (Homo sapiens) + Glucokinase regulatory protein (Homo sapiens) (UniProt P35557+Q14397). Nature of the experiment: qHTS assay for inhibitors of recombinant human GCK-GKRP interaction: Diaphorase-coupled assay (AID 743205). The following applies: G6PDH/diaphorase resorufin fluorescence; series mostly up to 57.5 µM. In a few lines: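 Signal derives from resorufin generated by diaphorase, linked to GCK turnover of glucose (5 mM) and ATP (0.4 mM). Enzyme complex was added after a 20-minute compound preincubation and monitored for 30 minutes.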
T1 sequence (P35557 whole entry, looked up): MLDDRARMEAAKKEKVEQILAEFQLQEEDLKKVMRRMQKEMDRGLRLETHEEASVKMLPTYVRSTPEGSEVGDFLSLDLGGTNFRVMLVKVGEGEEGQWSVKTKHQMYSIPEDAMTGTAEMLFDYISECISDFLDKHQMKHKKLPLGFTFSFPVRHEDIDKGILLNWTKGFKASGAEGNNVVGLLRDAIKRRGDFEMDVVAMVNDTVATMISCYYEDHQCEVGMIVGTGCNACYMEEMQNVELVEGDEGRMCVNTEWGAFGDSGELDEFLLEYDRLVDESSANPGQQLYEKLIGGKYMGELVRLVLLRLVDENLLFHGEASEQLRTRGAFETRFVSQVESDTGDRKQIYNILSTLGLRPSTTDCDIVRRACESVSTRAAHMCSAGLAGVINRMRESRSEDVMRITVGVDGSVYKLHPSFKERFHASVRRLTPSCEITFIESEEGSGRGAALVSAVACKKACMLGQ
T1 sequence (Q14397 whole entry, looked up): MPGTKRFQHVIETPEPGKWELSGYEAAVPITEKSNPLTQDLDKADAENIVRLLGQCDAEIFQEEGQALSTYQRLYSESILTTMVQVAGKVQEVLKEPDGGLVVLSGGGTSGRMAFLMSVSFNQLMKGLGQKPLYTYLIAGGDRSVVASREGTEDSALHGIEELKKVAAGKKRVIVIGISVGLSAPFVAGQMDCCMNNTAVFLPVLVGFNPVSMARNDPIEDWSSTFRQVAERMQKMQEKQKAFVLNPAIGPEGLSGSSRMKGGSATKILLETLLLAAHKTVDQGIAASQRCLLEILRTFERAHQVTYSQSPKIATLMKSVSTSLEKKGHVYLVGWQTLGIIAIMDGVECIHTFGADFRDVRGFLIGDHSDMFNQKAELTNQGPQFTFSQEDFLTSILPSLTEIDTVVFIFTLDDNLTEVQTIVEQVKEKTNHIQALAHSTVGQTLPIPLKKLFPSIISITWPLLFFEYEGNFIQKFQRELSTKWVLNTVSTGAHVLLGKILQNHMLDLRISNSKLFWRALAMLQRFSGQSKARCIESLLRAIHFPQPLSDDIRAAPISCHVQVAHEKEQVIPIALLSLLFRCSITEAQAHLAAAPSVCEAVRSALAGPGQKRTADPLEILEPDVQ

The target of experiment [9] is T1, Hexokinase-4 (Homo sapiens) + Glucokinase regulatory protein (Homo sapiens). Nature of the experiment: qHTS assay for inhibitors of recombinant human GCK-GKRP interaction: ADP-Glo assay (AID 743206).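 Note: plate controls were DMSO plus enzyme for no effect and no enzyme for full effect.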 The following applies: ADP-Glo luminescence, 60 min, 0% = vehicle-only wells with enzyme present; series mostly up to 76.9 µM. An outline of the steps:
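GST-GCK and FLAG-GKRP (15 nM each in the dispensed mix, with 2 uM S6P) react with 0.4 mM ATP and 5 mM glucose (final) in Hepes pH 7.6 for 60 min at room temperature. ADP is measured by ADP-Glo luminescence.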

For experiment [10] the target is unchanged. Nature of the experiment: qHTS assay for inhibitors of recombinant human GCK-GKRP interaction: HTRF assay (AID 743207).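 Note: 0% = DMSO with GCK present and -100% = DMSO wells lacking GCK.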 Conditions: recombinant GCK-GKRP HTRF binding, 60 min, with sorbitol-6-phosphate; series mostly up to 57.5 µM. In a few lines:
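Titration screening format: recombinant GST-GCK and FLAG-GKRP at 5 nM, S6P at 2 uM, labelled anti-tag antibodies, 60 min at RT, dual-wavelength HTRF readout.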

Values joined by “and” are separate entries in the source; they are usually repeats but may differ in a detail not shown here. Identical values can stand only once. Unmarked numbers belong to inactive results. Inconclusive results are not listed. Active and inactive are the calls of the source. Unless noted, calls come from the whole dose curve; as a rule, active = well fitted curve in the direction sought with a large enough effect; inconclusive = small, poorly fitted or top-dose-only effect, or another doubt; inactive = no such curve, though single readings can be large; an effect the other way counts as inactive or inconclusive.

Take `COc1cc(C=O)ccc1O`: the outcome in [1] and in [2] was inactive. Besides, the max response in experiment [3] is -6.02% and -3.47%; in [4], 16.9%.
Regarding `CC(C)(c1ccc(O)cc1)c1ccc(O)cc1`, the outcome in experiment [1] and in experiment [2] was inactive. The max response is -12.4% and -0.346% and -0.0074% in [3]; -6.17% in experiment [4].
Take `Nc1c2ccccc2nc2ccccc12`: the result in experiment [1] and in [2] was inactive. Also, the values for the Potency in [3] and in experiment [4] were 31.6 µM (active) and 10 µM (active), respectively.
As to `O=[N+]([O-])c1ccc(-c2nc(-c3ccc(F)cc3)c(-c3ccncc3)[nH]2)cc1`, the outcome in experiment [5], in experiment [6], in experiment [7], in [8], in experiment [9] and in experiment [10] was inactive. Besides, in experiment [4], the max response was -10.7%.
As to `Oc1ccccc1`, the call in experiment [1] and in [2] was inactive. Further, the max response in experiment [3] was -6.78% and -2.25% and 3.75%; in experiment [4], 2.14%.
Turning to `CN1C(=O)c2ccccc2C1=O`, the outcome in experiment [1] was inactive. Further, the results for the max response in [3] and in [4] were -2.52% and 10.3%, respectively.
As to `COc1ccccc1N1CCN(CCN2C(=O)CC3(CCCC3)CC2=O)CC1`, the molecule was classed as inactive in experiment [5], in [6], in experiment [7], in experiment [8], in experiment [9] and in experiment [10]. Besides, in experiment [4], the max response is 21.4%.
Consider `N[C@@H](Cn1ccc(=O)c(O)c1)C(=O)O`, for which the call in experiment [5], in [6], in experiment [7], in experiment [8], in experiment [9] and in [10] was inactive. In experiment [4], the max response is 9.87%.
Regarding `NC(N)=NCCCCN=C(N)N`, the result in [5], in experiment [6], in experiment [7], in experiment [8], in [9] and in [10] was inactive. Besides, the max response in experiment [4] was 2.24% and 15.3%.
With `COc1cccc2c1[C@@H]1CN(CCCCn3c(=O)[nH]c4c(sc5ncc(-c6ccccc6)nc54)c3=O)C[C@@H]1CO2`, the molecule was classed as inactive in experiment [5], in experiment [6], in experiment [7], in experiment [8], in experiment [9] and in experiment [10]. Besides, in [4], the max response is 22.3%.
`Cn1cnc2c(NCc3ccccc3)nc(NCCO)nc21`: the molecule was called inactive in experiment [5], in experiment [6], in [7], in [8], in experiment [9] and in experiment [10]. In addition, the max response in experiment [4] was 11.6%.
For `O=C1NC(c2cccc([N+](=O)[O-])c2)=CCN1c1ccccc1O`, the molecule was called inactive in experiment [5], in [6], in experiment [7], in [8], in [9] and in [10]. The max response in experiment [4] was 21.2%.
With `O=C(c1ccccc1)c1ccccc1`, the call in experiment [1] and in experiment [2] was inactive. Besides, the max response in experiment [3] was 6.09% and -10.7%; in experiment [4], -8.14%.
With `O=C(Nc1ccc(Cl)cc1)Nc1ccc(Cl)c(Cl)c1`, the molecule was classed as inactive in [1].
Same read-out and setting: under `Cc1ncc(CO)c(CO)c1O` stands “inactive”.
As to `CCN(CC)CCNC(=O)c1ccc(NS(C)(=O)=O)cc1`, the result in [8], in experiment [9] and in [10] was inactive.
Turning to `Cc1ccccc1N1CCN(CCc2nnc3n2CCCC3)CC1`, in experiment [4], the max response is -15.7%.
Still for that read-out and setting: under `Cc1ccc(/C=N/n2c(-c3ccccc3)csc2=S)cc1` stands -23%; under `O=C(OCC1(COC(=O)c2cccnc2)CCCC(COC(=O)c2cccnc2)(COC(=O)c2cccnc2)C1O)c1cccnc1`, -9.22%; under `Cc1cccc(N(C)C(=S)Oc2ccc3c(c2)CCC3)c1`, 14.9%.
Regarding `COc1c(N2C[C@@H]3CCCN[C@@H]3C2)c(F)cc2c(=O)c(C(=O)O)cn(C3CC3)c12`, the max response in experiment [4] is 11.5% and 6.91%.
Still for that read-out and setting: under `C[C@]12CCC(=O)C=C1CC[C@@H]1[C@@H]2[C@@H](O)C[C@@]2(C)[C@H]1CC[C@]2(O)C(=O)COC(=O)CCC(=O)O` stands -22.1%; under `C[C@@H](O[C@H]1OCCN(Cc2n[nH]c(=O)[nH]2)[C@H]1c1ccc(F)cc1)c1cc(C(F)(F)F)cc(C(F)(F)F)c1`, 16.6%; under `C[C@H]1C[C@@H]2[C@H]([C@@H](O)C[C@@]3(C)[C@H]2CC[C@]3(O)C(=O)CO)[C@@]2(C)C=CC(=O)C=C12`, -12.4%.
For `Cc1cc(OCCOCC[N+](C)(C)Cc2ccccc2)ccc1C(C)(C)CC(C)(C)C`, the Potency in experiment [4] is 7.08 µM (active).
As to `CN=C(N)NC(=O)Nc1c(C)cccc1C`, in [4], the max response is 9.51%.
On the same count and under the same terms, as for `CO[C@]1(NC(=O)CSC(F)F)C(=O)N2C(C(=O)O)=C(CSc3nnnn3CCO)CO[C@H]21`, the figure is 19.9%.
Consider `CCCCCCCCCCCCCCCC[N+](C)(C)Cc1ccccc1`, for which the Potency in experiment [4] is 7.08 µM (active).
As for `CC(C)C[C@H](NC(=O)CNC(=O)[C@H](Cc1ccc(O)cc1)NC(=O)[C@H](CO)NC(=O)[C@H](Cc1c[nH]c2ccccc12)NC(=O)[C@H](Cc1cnc[nH]1)NC(=O)[C@@H]1CCC(=O)N1)C(=O)N[C@@H](CCCN=C(N)N)C(=O)N1CCC[C@H]1C(=O)NCC(N)=O` (stereo in doubt), the max response in experiment [4] was -1.4%.
`CCc1cc(S(=O)(=O)O)c2cc(C(C)C)cccc1-2`: the max response in [4] is 0.277%.
The same measure, in the same setting: as for `O=C(O)[C@@H](O)[C@H](O)[C@H](O)[C@@H](O)C(=O)O`, the figure is 9.57%.
Still for that read-out and setting: as for `CC(=O)[C@H]1CC[C@H]2[C@@H]3C=CC4=CC(=O)CC[C@@]4(C)[C@@H]3CC[C@]12C`, the figure is -3.42%; as for `O=C(CS(=O)Cc1ccco1)NC/C=C\COc1cc(CN2CCCCC2)ccn1` (configuration not stated), 9.57%.
For the molecule `O=C(OCC(COC(=O)c1cccnc1)(COC(=O)c1cccnc1)COC(=O)c1cccnc1)c1cccnc1`, the max response in experiment [4] is 13.3%.
The same measure, in the same setting: as for `CCN1C(=O)c2ccccc2C1Nc1ccc(OCCN2CCCCC2)cc1` (configuration not stated), the figure is -8.48%.
The same measure, in the same setting: under `CC(C)(C)C(O)/C=C/c1ccc2c(c1)OCO2` (configuration not stated) stands -15.2%.
For `CCCCNc1ccc(C(=O)OCCN(CC)CC)cc1`, the max response in experiment [4] is -4.4%.
Same read-out and setting: under `CCC(C(=O)NC(=O)NC(C)=O)c1ccccc1` (configuration not stated) stands -11.8%.
Same read-out and setting: as for `CC(=O)O[C@@H]1C(=O)O[C@@H]2[C@H]1OC(=O)[C@@H]2OC(C)=O`, the figure is 14.5%; as for `OCCCc1ccccc1`, -2.92%; as for `O=C(O)c1[nH]n(-c2ccc(S(=O)(=O)O)cc2)c(=O)c1N=Nc1ccc(S(=O)(=O)O)cc1`, -0.65%.
On the same count and under the same terms, under `O=C(COCCOCCOCC(=O)Nc1c(I)cc(I)c(C(=O)O)c1I)Nc1c(I)cc(I)c(C(=O)O)c1I` stands 31%.
On to `OCCc1ccccc1`, for which the max response in experiment [4] is 0.746%.
Turning to `Cc1nc([N+](=O)[O-])cn1-c1ccc([N+](=O)[O-])cc1`, the max response in [4] was 9.29%.
The same measure, in the same setting: as for `CCOC(=O)c1ccc(NC(=O)CN2CCCCC2)cc1`, the figure is 11.1%.
Still for that read-out and setting: under `CCO[C@H](Cc1ccc(OCCc2ccc(OS(C)(=O)=O)cc2)cc1)C(=O)O` stands 6.84%.
